Compound activity (PubChem)
MEKK2wt PB1 HTS = modulators of MEK5 binding to wildtype MEKK2, primary screen, biochemical, multiplex bead flow cytometry, Alexa488-MEK5 | Alexa488-MEK5 binding to MEKK2 WT; actives lie on both sides | binding response (% of control), % at 10 µM | 290,000 tested, 1.1% active | AID 1531, 2009; in the data active means binding response below about 67% or above about 130%
MEKK3 PB1 HTS = modulators of MEKK3-MEK5 PB1 binding, primary screen, biochemical, wildtype MEKK3, multiplex bead flow cytometry, Alexa488-MEK5; Mitogen-activated protein kinase kinase kinase 3 (Homo sapiens), Q99759; AID 1529, 2009; bead-based flow cytometry, Alexa488-MEK5 binding to MEKK3; actives lie on both sides; 0 = blocked by unlabeled MEK5, 100 = vehicle; 290,000 tested, 1.4% active; binding response (% of control), % at 10 µM;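 active means binding response more than 3 SD above or below the average of its plate-row segment, actives on both sides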;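 further: Alexa488 bead fluorescence after subtracting the streptavidin-only scavenger bead signal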
MEKK2 mut-MEK5 = MEK5 binding signal on mutant MEKK2 PB1, primary screen, biochemical, multiplex bead flow cytometry, Alexa488-MEK5 | AID 1530, 2009 | Alexa488-MEK5 binding to MEKK2 mutant | 290,000 tested, 0.35% active | percent response, % at 10 µM; in the data active means percent response above about 24%, passing the limit was not always enough
ABCB6 inh 2 = ABCB6 transporter inhibitors, primary screen, K562-ABCB6 cells, flow cytometry, MLPCN library | ATP-binding cassette sub-family B member 6 (Homo sapiens), Q9NP58 | K562-ABCB6 porphyrin accumulation, 1 h; hits give low values | fluorescence ratio to DMSO, % at 10 µM | AID 602162, 2011 | 360,000 tested, 0.19% active;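 active means fluorescence ratio to DMSO below 75%, the collection mean minus 3 SD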;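 further: signal is porphyrin accumulated inside mitochondria; lower ratio means ABCB6 inhibition with less porphyrin fluorescence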
Target sequence (Q9NP58 whole entry, looked up): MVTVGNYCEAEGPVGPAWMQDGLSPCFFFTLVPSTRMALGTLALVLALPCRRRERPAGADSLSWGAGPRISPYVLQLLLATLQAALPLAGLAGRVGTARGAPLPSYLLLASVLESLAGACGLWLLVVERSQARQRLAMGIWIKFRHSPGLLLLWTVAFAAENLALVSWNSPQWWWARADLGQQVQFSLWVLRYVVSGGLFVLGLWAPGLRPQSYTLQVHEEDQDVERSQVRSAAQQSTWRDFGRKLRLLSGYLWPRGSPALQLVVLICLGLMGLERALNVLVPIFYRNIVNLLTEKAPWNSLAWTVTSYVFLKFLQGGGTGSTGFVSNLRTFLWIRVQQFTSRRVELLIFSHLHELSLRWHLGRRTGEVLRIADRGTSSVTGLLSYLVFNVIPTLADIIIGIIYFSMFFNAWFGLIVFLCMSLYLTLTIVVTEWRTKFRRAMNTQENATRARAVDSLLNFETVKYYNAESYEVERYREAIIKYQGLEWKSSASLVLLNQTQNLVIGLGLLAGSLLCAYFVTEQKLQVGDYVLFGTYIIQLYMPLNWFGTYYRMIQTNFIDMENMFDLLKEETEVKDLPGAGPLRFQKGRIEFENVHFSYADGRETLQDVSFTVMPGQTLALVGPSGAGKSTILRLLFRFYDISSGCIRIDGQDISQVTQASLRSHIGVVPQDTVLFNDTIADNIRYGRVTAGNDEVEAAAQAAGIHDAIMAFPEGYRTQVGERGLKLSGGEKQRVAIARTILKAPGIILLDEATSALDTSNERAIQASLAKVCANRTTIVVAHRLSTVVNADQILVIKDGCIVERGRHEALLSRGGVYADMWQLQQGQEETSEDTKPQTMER
CRFR2-BP ag = agonists of CRF-BP/CRF-R2 complex, primary screen, cell-based, HEK293, calcium dye fluorescence, uHTS. CRF-binding protein / CRF receptor 2 complex (human). calcium dye fluorescence (FLIPR); percent of saturating CRF peptide response. activation, % at 13.2 µM. 350,000 tested, 0.46% active;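 active means activation of at least 50%, plus an integration ratio under a set limit after plate pattern correction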
CRFR2-BP antag = antagonists of CRF-BP/CRF-R2 complex, primary screen, cell-based, HEK293, calcium dye fluorescence, uHTS | CRF-induced calcium fluorescence | inhibition, % at 11.8 µM | 350,000 tested, 0.59% active;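 active means inhibition of the ligand-induced calcium signal above about 50% at the single tested concentration, limit read from the data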
MEKK2wt confirm = modulators of MEK5 binding to wildtype MEKK2, confirmation, biochemical, single concentration, multiplex bead flow cytometry | shares compounds with MEKK3 PB1 HTS | 5,900 tested, 2.4% active | binding response (% of control), % at 10 µM | Alexa488-MEK5 binding to MEKK2 WT; actives lie on both sides; in the data active means binding response below about 16% or above about 210%; inactive means in between
MEKK2mut-MEK5 = mutant MEKK2 PB1-MEK5 binding signal retest – biochemical, single concentration, multiplex bead flow cytometry, confirmation; shares compounds with MEKK3 PB1 HTS; 5,900 tested, 2% active; percent response, % at 10 µM; Alexa488-MEK5 binding to MEKK2 mutant; in the data active means percent response mostly above about 71%, no sharp cut-off; inactive means mostly below about 38%;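 further: higher means compound restores mutant binding toward wildtype level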
MEKK3-MEK5 inh = MEKK3 wild-type PB1 binding to MEK5, inhibitors, confirmation, biochemical, bead multiplex flow cytometry, single concentration, wildtype; shares compounds with MEKK3 PB1 HTS; Alexa488-MEK5 binding to MEKK3; hits give low values; binding response (% of control), % at 10 µM; 5,900 tested, 1.8% active; AID 1894, 2009;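 active means binding response below 72% of control, or above a set upper limit, though filed actives all read lower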
Each line names hits and unclear results; the compound was inactive in the other large screens (follow-up assays come after a bar, where shown); [ ] = remark or other dose. Rows were chosen to be rich in hits. Some 2.9% of all compounds tested hit in one or more screens of this group.

CCOc1ccc(NC(=S)N(CCCN2CCCC2)Cc2cccn2Cc2ccc(Cl)cc2)cc1	MEKK2wt PB1 HTS 186 | MEKK2wt confirm inactive | MEKK2mut-MEK5 inactive | MEKK3-MEK5 inh inactive
CCCN(Cc1cc2cc(C)ccc2[nH]c1=O)S(C)(=O)=O	MEKK3 PB1 HTS 128.0 | MEKK2wt confirm inactive | MEKK2mut-MEK5 inactive | MEKK3-MEK5 inh inactive
CNC(=O)CSc1nnc(C(C)C)n1C	MEKK3 PB1 HTS 136 | MEKK2wt confirm inactive | MEKK2mut-MEK5 inactive | MEKK3-MEK5 inh inactive
O=C(Cn1cc(C(F)(F)F)cc(Cl)c1=O)NCCc1ccccc1	MEKK3 PB1 HTS 135 | MEKK2wt confirm inactive | MEKK2mut-MEK5 inactive | MEKK3-MEK5 inh inactive
CCC(C)(C)c1ccc(OCCCC[n+]2ccc(C)cc2)c(C(C)(C)CC)c1	MEKK2wt PB1 HTS 189, MEKK2 mut-MEK5 56 (no result: ABCB6 inh 2) | MEKK2wt confirm inactive | MEKK2mut-MEK5 inactive | MEKK3-MEK5 inh inactive
CN1CCN(CC(=O)N2CCn3c4c(c5cc(C6CCCCC6)ccc53)CCCC42)CC1 (stereo not drawn)	MEKK2wt PB1 HTS 253, MEKK2 mut-MEK5 84 | MEKK2wt confirm 215 | MEKK2mut-MEK5 inactive | MEKK3-MEK5 inh inactive
CCOc1ccc(N(C(=O)Nc2ccccc2)C2=NCCC2)cc1	none
NS(=O)(=O)c1ccc(-c2ccc(/C=C3\SC(=S)N(C4CCS(=O)(=O)C4)C3=O)o2)cc1 (stereo not drawn)	MEKK2wt PB1 HTS 56[inhibitor] | MEKK2wt confirm inactive | MEKK2mut-MEK5 inactive | MEKK3-MEK5 inh inactive
Nc1nonc1C(=O)NCCNCc1c(OCc2ccccc2F)ccc2ccccc12	MEKK2wt PB1 HTS 164, MEKK2 mut-MEK5 26 | MEKK2wt confirm inactive | MEKK2mut-MEK5 inactive | MEKK3-MEK5 inh inactive
CNc1cccc(-c2ccc(C(C)=O)s2)n1	none (no result: MEKK2wt PB1 HTS, MEKK3 PB1 HTS, MEKK2 mut-MEK5, CRFR2-BP ag, CRFR2-BP antag)
O=S(=O)(NC1CCCC1)c1ccc(S(=O)(=O)N(Cc2cccs2)CC2CCCO2)cc1 (stereo not drawn)	MEKK2wt PB1 HTS -2.0[inhibitor], MEKK3 PB1 HTS 1.0[inhibitor] | MEKK2wt confirm inactive | MEKK2mut-MEK5 inactive | MEKK3-MEK5 inh inactive
O=C(COC(=O)c1ccc(O)cc1O)Nc1cccc2ccccc12	none (no result: MEKK2wt PB1 HTS, MEKK3 PB1 HTS, MEKK2 mut-MEK5)
Cc1[nH]n(-c2ccc([N+](=O)[O-])cc2)c(=O)c1C=NCCc1c(C)[nH]c2ccccc12	MEKK3 PB1 HTS 133 | MEKK2wt confirm inactive | MEKK2mut-MEK5 inactive | MEKK3-MEK5 inh inactive
COc1cc(NC(=O)CCN2CC(C)OC(C)C2)cc(OC)c1 (stereo not drawn)	none
COc1cc(NC(=O)c2cc(C)nc3ccccc23)cc(OC)c1OC	MEKK3 PB1 HTS 142.0 | MEKK2wt confirm inactive | MEKK2mut-MEK5 inactive | MEKK3-MEK5 inh inactive
CCOC(=O)c1c(-c2ccc(F)cc2)csc1/N=C/N(C)C	MEKK3 PB1 HTS 129 | MEKK2wt confirm inactive | MEKK2mut-MEK5 inactive | MEKK3-MEK5 inh inactive
COc1cc2ccccc2cc1C(=O)Nc1sc2c(c1C(N)=O)CCN(C(C)C)C2	MEKK2wt PB1 HTS 150, MEKK2 mut-MEK5 29 (no result: CRFR2-BP ag, CRFR2-BP antag) | MEKK2wt confirm inactive | MEKK2mut-MEK5 inactive | MEKK3-MEK5 inh inactive
